Measured values as given in paper PMC4336329 (PLoS ONE, 2015).
Among all 310,000 compounds or so, about 14,000 (4.5%) showed an effect of 50% or more. The effect is printed as a negative number. For the sample, strong results were picked, then their nearest neighbours and some compounds at random.
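Further: peak tail current of the secondary pulse compared with the same well before compound.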

These compounds were tested against human ether-à-go-go-related gene (hERG) potassium channel (human, UniProt Q12809) (assay: primary screen, population patch clamp on CHO cells stably expressing hERG; higher = less effect of the substance).
human ether-à-go-go-related gene (hERG) potassium channel, sequence (Q12809 whole entry, looked up): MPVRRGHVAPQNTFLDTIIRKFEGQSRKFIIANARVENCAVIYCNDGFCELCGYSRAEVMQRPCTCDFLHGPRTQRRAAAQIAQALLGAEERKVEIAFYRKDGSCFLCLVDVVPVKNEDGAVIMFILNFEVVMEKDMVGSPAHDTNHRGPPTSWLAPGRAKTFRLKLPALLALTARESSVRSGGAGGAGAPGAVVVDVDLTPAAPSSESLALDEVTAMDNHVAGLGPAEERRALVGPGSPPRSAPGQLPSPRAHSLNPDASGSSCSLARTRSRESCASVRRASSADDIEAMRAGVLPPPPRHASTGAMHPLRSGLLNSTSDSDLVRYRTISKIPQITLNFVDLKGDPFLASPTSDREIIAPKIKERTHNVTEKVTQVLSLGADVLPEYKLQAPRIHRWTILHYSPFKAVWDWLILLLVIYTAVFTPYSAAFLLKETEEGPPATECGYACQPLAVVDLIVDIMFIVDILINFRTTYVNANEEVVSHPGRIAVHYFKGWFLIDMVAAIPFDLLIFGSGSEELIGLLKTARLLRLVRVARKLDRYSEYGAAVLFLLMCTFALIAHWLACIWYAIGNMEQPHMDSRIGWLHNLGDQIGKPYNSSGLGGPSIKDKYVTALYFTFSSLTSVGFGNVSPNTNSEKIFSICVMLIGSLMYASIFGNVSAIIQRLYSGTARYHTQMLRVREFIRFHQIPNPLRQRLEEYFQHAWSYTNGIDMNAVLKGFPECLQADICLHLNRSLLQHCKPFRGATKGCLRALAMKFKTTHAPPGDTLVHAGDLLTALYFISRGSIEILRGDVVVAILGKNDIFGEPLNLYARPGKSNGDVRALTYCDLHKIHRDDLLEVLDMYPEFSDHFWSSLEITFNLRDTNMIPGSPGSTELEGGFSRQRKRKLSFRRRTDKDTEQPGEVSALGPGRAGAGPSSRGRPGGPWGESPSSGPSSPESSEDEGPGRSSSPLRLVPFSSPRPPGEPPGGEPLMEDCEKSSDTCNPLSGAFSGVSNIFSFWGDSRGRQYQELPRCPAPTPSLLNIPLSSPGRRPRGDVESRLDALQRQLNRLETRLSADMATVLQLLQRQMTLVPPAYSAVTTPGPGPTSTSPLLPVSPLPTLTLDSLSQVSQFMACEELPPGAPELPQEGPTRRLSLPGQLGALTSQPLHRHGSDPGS
With `Cc1nc2ccccc2c(=O)n1/N=C/c1ccc([N+](=O)[O-])o1` the “hERG current change (%, negative = inhibition) at 10uM” value was -53.3%. With `COc1ccc(CNC(=O)CCSCc2ccc(C)cc2)cc1` the “hERG current change (%, negative = inhibition) at 10uM” value was -16.2%. With `Cn1c(-c2ccccc2)cc2ccccc21` the “hERG current change (%, negative = inhibition) at 10uM” value was 9.39%. `Cc1ccc(S(=O)(=O)N(CC(O)CN2C(=O)NC(C)(C)C2=O)c2ccccc2)cc1` (stereo not drawn) was tested, and the “hERG current change (%, negative = inhibition) at 10uM” value was -37.7%. For `Nc1nccc(-c2ccc(-n3cnc4ccccc43)cc2)n1`, the “hERG current change (%, negative = inhibition) at 10uM” value was -25.3%. In the case of `Cc1cc2nc(C)n(CCCNC(=O)Nc3ccc(C#N)cc3)c2cc1C`, the “hERG current change (%, negative = inhibition) at 10uM” value is reported as -34%. `Cc1cccc(NC(=S)N2CCN(S(=O)(=O)c3ccc(F)cc3)CC2)c1` was tested, and the “hERG current change (%, negative = inhibition) at 10uM” value was 16.7%. `C=C(C)Cn1c(SCCCO)nc2c1c(=O)[nH]c(=O)n2C` was tested, and the “hERG current change (%, negative = inhibition) at 10uM” value was -4.83%. With `CCN(c1ccccc1)S(=O)(=O)c1ccc(C(=O)N(C)CCc2ccc(OC)c(OC)c2)cc1` the “hERG current change (%, negative = inhibition) at 10uM” value was -13.8%. With `Cc1ccc(OCC(=O)Nc2ccc3c(c2)nc(CCN2CCOCC2)n3C)cc1` the “hERG current change (%, negative = inhibition) at 10uM” value was -51.3%. In the case of `Cc1ccc(-n2c(SCC(=O)Nc3ccc4c(c3)OCO4)nnc2-c2ccoc2C)cc1`, the “hERG current change (%, negative = inhibition) at 10uM” value is reported as -42.2%. `CCN1CCN(CCCOc2ccc(Cl)cc2Br)CC1.O=C(O)C(=O)O` was tested, and the “hERG current change (%, negative = inhibition) at 10uM” value was -69%. With `c1ccc(N2CCN(CC3CCCCC3)CC2)cc1` the “hERG current change (%, negative = inhibition) at 10uM” value was 9.61%. With `Cc1nc2ncnn2c(N2CCCC(C(=O)Nc3ccc4c(c3)CCC4)C2)c1C` (stereo not drawn) the “hERG current change (%, negative = inhibition) at 10uM” value was -53%. With `CCOCCCNC(=O)CN1CCN(S(=O)(=O)c2ccc3c(c2)CCC3)CC1` the “hERG current change (%, negative = inhibition) at 10uM” value was 3.99%. `Cc1ccc(CC(=O)N(C)CC(=O)N(CC(C)C)c2c(N)n(CC(C)C)c(=O)[nH]c2=O)cc1C` was tested, and the “hERG current change (%, negative = inhibition) at 10uM” value was -2.54%. For `CC(C)COc1ccc(C(=O)OCC(=O)N(C)CC(=O)Nc2ccc(F)cc2)cc1`, the “hERG current change (%, negative = inhibition) at 10uM” value was 6.57%. In the case of `O=C(c1ccc(Cn2cnnn2)cc1)N1CCCC(Nc2ccc(F)cc2)C1` (stereo not drawn), the “hERG current change (%, negative = inhibition) at 10uM” value is reported as -0.196%. For `CCc1ccc(OCC(=O)NNC(=O)c2cc(S(=O)(=O)N(C)C)ccc2N2CCCC2)cc1`, the “hERG current change (%, negative = inhibition) at 10uM” value was -23.4%. With `O=C(N/N=C/C=C\c1ccco1)c1cccnc1` the “hERG current change (%, negative = inhibition) at 10uM” value was 8.4%. `COC(=O)c1ccc(CN2CCCC(C(=O)c3cc(F)ccc3OC)C2)cc1` (stereo not drawn) was tested, and the “hERG current change (%, negative = inhibition) at 10uM” value was -68%. For `CCCC(=O)Nc1ccc(C(=O)COC(=O)C2CC2C)cc1` (stereo not drawn), the “hERG current change (%, negative = inhibition) at 10uM” value was 5.46%. In the case of `CCOc1ccc(-c2nnc(SCC(=O)N(CC)CC)n2N)cc1`, the “hERG current change (%, negative = inhibition) at 10uM” value is reported as 5.1%. In the case of `COc1cc(OC)cc(C(=O)N2CCCC(c3nc(-c4ccc(C)o4)no3)C2)c1` (stereo not drawn), the “hERG current change (%, negative = inhibition) at 10uM” value is reported as -9.35%. For `COc1ccc(CC(C)N2CCN(Cc3ccccc3)CC2)cc1OC` (stereo not drawn), the “hERG current change (%, negative = inhibition) at 10uM” value was -33.1%. With `CC(NC(=S)NCCc1ccccc1)C(c1cccs1)N1CCN(Cc2ccccc2)CC1` (stereo not drawn) the “hERG current change (%, negative = inhibition) at 10uM” value was -41.3%. `Cc1cccc(CN2C3=NCCCN3c3ccccc32)c1.Cl` was tested, and the “hERG current change (%, negative = inhibition) at 10uM” value was -57.4%. In the case of `CC(=O)N/C(=C\c1cccc([N+](=O)[O-])c1)C(=O)NC(C)C`, the “hERG current change (%, negative = inhibition) at 10uM” value is reported as 2.75%. For `O=C(CCNC(=O)c1ccco1)Nc1ccc(Cl)c(C(F)(F)F)c1`, the “hERG current change (%, negative = inhibition) at 10uM” value was -16.3%. With `Cc1ccccc1Nc1cc(C(=O)NCC2CCCO2)c2ccccc2n1` (stereo not drawn) the “hERG current change (%, negative = inhibition) at 10uM” value was -15.6%. For `O=C(NC1CCN(Cc2ccccc2Cl)CC1)c1ccccc1`, the “hERG current change (%, negative = inhibition) at 10uM” value was -65.2%. With `Cc1nnc(SCC(=O)Nc2nc(-c3ccccc3)cs2)n1N` the “hERG current change (%, negative = inhibition) at 10uM” value was 2.68%. For `CCOc1ccccc1CN1CCN(Cc2ccc3cc(F)ccc3n2)CC1CCO` (stereo not drawn), the “hERG current change (%, negative = inhibition) at 10uM” value was -65.7%. For `CCCS(=O)(=O)N1CCCC(C(=O)NC(C)c2ccc3c(c2)OCCO3)C1` (stereo not drawn), the “hERG current change (%, negative = inhibition) at 10uM” value was 9.55%. With `CCCCCn1c(CN2CCN(c3cccc(Cl)c3)CC2)nc2c1c(=O)n(C)c(=O)n2C` the “hERG current change (%, negative = inhibition) at 10uM” value was -35.3%. In the case of `COc1ccc(N(Cc2cc3cc(OC)ccc3[nH]c2=O)S(=O)(=O)c2ccc(NC(C)=O)cc2)cc1`, the “hERG current change (%, negative = inhibition) at 10uM” value is reported as 5.64%. With `CCC(C)c1ccc(NC(=O)CC(C)=O)cc1` (stereo not drawn) the “hERG current change (%, negative = inhibition) at 10uM” value was 4.93%. With `COc1ccc(-c2cc(C)no2)cc1S(=O)(=O)NCc1cccc(C)c1` the “hERG current change (%, negative = inhibition) at 10uM” value was -41.5%. `CC(C)CSC1=NSC2=NC(=O)/C(=C\c3cccs3)C(=N)N12` was tested, and the “hERG current change (%, negative = inhibition) at 10uM” value was 20.2%. With `CCOCCN1CCN(C2c3ccccc3CSc3ccccc32)CC1.O=C(O)C(=O)O` (stereo not drawn) the “hERG current change (%, negative = inhibition) at 10uM” value was -30.3%. For `CCOC(=O)c1c(CN2CCN(Cc3ccccc3)CC2)n(C)c2cc(Br)c(OC)cc12`, the “hERG current change (%, negative = inhibition) at 10uM” value was 7.08%. `CN(C)CCNc1ncnc2ccccc12.Cl` was tested, and the “hERG current change (%, negative = inhibition) at 10uM” value was 7.66%. `CCOc1ccccc1C(=O)NC1CC2CCCC(C1)N2Cc1ccc(C)cc1` (stereo not drawn) was tested, and the “hERG current change (%, negative = inhibition) at 10uM” value was -65.2%. For `CC(C)CCNC(=O)/C=C/c1ccc(Br)cc1`, the “hERG current change (%, negative = inhibition) at 10uM” value was 0.187%. In the case of `CC(=O)CCC(=O)N1CCC(n2nccc2NC(=O)c2ccccc2C)CC1`, the “hERG current change (%, negative = inhibition) at 10uM” value is reported as 9.06%. In the case of `COc1ccc2cc(CCNC(=O)c3ccc(Br)o3)c(=O)[nH]c2c1`, the “hERG current change (%, negative = inhibition) at 10uM” value is reported as -9.51%. In the case of `COc1ccc(C(=O)CCc2ccccc2)cc1`, the “hERG current change (%, negative = inhibition) at 10uM” value is reported as 9.03%. `Cc1ccc(S(=O)(=O)N2CCC(n3nnc4cc(C)ccc43)CC2)cc1` was tested, and the “hERG current change (%, negative = inhibition) at 10uM” value was -28.9%. In the case of `O=C(NCCCN1CCCCCC1)C1CC(=O)N(C2CCCC2)C1` (stereo not drawn), the “hERG current change (%, negative = inhibition) at 10uM” value is reported as 5.99%. For `Cc1cc(C)n(-c2nc3ccccc3n3c(C)nnc23)n1`, the “hERG current change (%, negative = inhibition) at 10uM” value was 6.03%. `CCN1CCN(c2ccc(S(=O)(=O)N3CCOCC3)cc2NC(=O)C(C)Oc2ccc(Cl)cc2)CC1` (stereo not drawn) was tested, and the “hERG current change (%, negative = inhibition) at 10uM” value was -70.9%. With `CCNc1nc(Oc2ccc(C(=O)OCC)cc2)nc(N2CCOCC2)n1` the “hERG current change (%, negative = inhibition) at 10uM” value was -6.59%. `CCCOc1ccc(Cn2c(C)nc([N+](=O)[O-])c2SCC(O)COC)cc1[N+](=O)[O-]` (stereo not drawn) was tested, and the “hERG current change (%, negative = inhibition) at 10uM” value was -66%. In the case of `Cc1ccc(CNC(=O)c2csc3c2CCCCC3)cc1`, the “hERG current change (%, negative = inhibition) at 10uM” value is reported as 2.19%. In the case of `CC(=O)Nc1ccc(/C(C)=N/NC(=O)c2ccc(CN3CCOCC3)cc2)cc1`, the “hERG current change (%, negative = inhibition) at 10uM” value is reported as 25.2%. For `O=C(CN1CCCCCC1)Nc1ccc(S(=O)(=O)N2CCCCC2)cc1`, the “hERG current change (%, negative = inhibition) at 10uM” value was -38.7%. In the case of `CCOC(=O)C1CCN(c2cc(C)nc3ccc(OC)cc23)CC1`, the “hERG current change (%, negative = inhibition) at 10uM” value is reported as -73.8%.
